# Bioassay records: PubChem BioAssay, several laboratories
# An excerpt weighted towards active compounds, which were near 4.9% of everything screened.
# Beta cell apopt = inhibitors of cytokine-induced beta cell apoptosis, primary screen, luminescence; INS-1E cytokine-induced death, ATP luminescence, 48 h; percent of positive-control rescue, neutral wells zero; protection from apoptosis, % (no concentration beside the values); 300,000 compounds, 0.8% hits;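 active = Every replicate reaches about 75%, or at least half do and their mean reaches it too, limit read from the data; inconclusive = At least half of replicates reach the limit but their mean does not; inactive = Under half of replicates reach the limit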;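 also: 0% = cytokine-treated negative control wells and 100% = positive control rescue; higher means more ATP so stronger rescue from cytokine killing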
# PP1 counter = PP1-alpha phosphatase inhibitors, primary screen, counter-screen for PP5 inhibitor project, biochemical, fluorescence, OMFP substrate, single point | Serine/threonine-protein phosphatase PP1-alpha catalytic subunit (Homo sapiens), P62136 | purified PP1alpha | inhibition, % at 6.7 µM | 320,000 compounds, 0.9% hits | AID 2235, 2010;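 active = inhibition above the mean inhibition of all tested compounds plus 3 SD, computed separately for each screening campaign, cut at about 15% in these data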
# CSC inhib = cancer stem cell viability inhibitors, primary screen, luminescence | cancer stem cell-like cells viability | inhibition, % at 7.5 µM | 300,000 compounds, 1.1% hits; in the data active = inhibition above about 75%; inconclusive = no clear call, values can overlap the other calls; tested in HMLE shEcad cells
# Mdm2 MdmX PPI = inhibitors of human Mdm2-MdmX association, primary screen, cell-based, luminescence, split luciferase, SaOS-2, uHTS. Protein Mdm4 (Homo sapiens) + E3 ubiquitin-protein ligase Mdm2 (Homo sapiens), …. AID 485346, 2010. inhibition, % at 8 µM. 330,000 compounds, 3% hits. SaOS-2 split-luciferase Mdm2/MdmX complementation;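 active = inhibition of at least 50% at 8 µM in the primary screen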
# PP5 primary = PP5 phosphatase inhibitors, primary screen, biochemical, fluorescence; Serine/threonine-protein phosphatase 5 (Homo sapiens), P53041; purified PP5c, OMFP substrate fluorescence; 320,000 compounds, 0.18% hits; inhibition, % at 6.7 µM;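 active = inhibition above the campaign's mean inhibition across all tested compounds plus 3 SD, cut at about 9.5% in these data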;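 also: 0% = DMSO only and 100% = 100 µM cantharidin control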
# Target sequence (P53041 whole entry, looked up): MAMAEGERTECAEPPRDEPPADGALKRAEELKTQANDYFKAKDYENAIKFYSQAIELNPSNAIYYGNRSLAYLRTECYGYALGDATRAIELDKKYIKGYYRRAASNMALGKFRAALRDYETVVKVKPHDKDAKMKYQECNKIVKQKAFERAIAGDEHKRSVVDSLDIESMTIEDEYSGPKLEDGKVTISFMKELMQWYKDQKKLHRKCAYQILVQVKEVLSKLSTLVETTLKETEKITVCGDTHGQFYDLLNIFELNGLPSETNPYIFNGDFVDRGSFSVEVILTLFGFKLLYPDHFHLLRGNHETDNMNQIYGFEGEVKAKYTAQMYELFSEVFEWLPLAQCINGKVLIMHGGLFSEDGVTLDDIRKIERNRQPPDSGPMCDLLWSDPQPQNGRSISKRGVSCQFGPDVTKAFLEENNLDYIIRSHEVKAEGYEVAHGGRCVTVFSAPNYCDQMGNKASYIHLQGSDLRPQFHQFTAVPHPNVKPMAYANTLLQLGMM
# Calb FLC = C. albicans growth inhibition with fluconazole, primary screen, CaCi-2 strain, Alamar Blue fluorescence. growth inhibition, % (no concentration beside the values). AID 1979, 2009. C. albicans CaCi-2 (fluconazole-resistant clinical isolate) + fluconazole, 48 h. 300,000 compounds, 0.57% hits;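 active = growth inhibition above about 58% in most replicates, limit read from the data, passing the limit was not always enough; inconclusive = exactly half the replicates above a set limit; inactive = most replicates below a set limit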;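 also: all wells also contain fluconazole at 8 µg/ml as a sub-toxic cotreatment; 0% = median of DMSO wells and 100% = median of geldanamycin control wells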
# * marks the source's active call; other numbers are inactive results; ? = inconclusive; . = no result shown.
SMILES,Beta cell apopt,PP1 counter,CSC inhib,Mdm2 MdmX PPI,PP5 primary,Calb FLC
CC(=O)c1ccc(S(=O)(=O)NCCC(=O)NC2CCN(Cc3ccccc3)CC2)cc1,-1,.,-19,2,.,.
C(=C\c1ccccc1)/C=N/Nc1nc2ccccc2[nH]1,58,16*,.,-37,4,-15
CCCCn1c(N)c(N(CCOC)C(=O)c2sc3cc(F)ccc3c2Cl)c(=O)[nH]c1=O,-1,-4,-5,16,-3,4
C(C#CCCCCCCCCC[n+]1ccccc1)#CCCCCCCCCC[n+]1ccccc1,104*,12,75*,.,0,110*
NC(=S)n1[nH]c(-c2ccc([N+](=O)[O-])cc2)c(N=Nc2cccc([N+](=O)[O-])c2)c1=O,.,.,.,.,.,100*
CCn1c(=S)[nH]c2scc(-c3cccs3)c2c1=O,.,.,.,.,.,80*
O=C(CCC1CCCC1)Nc1ccc(C(=O)NCc2cccnc2)cc1,100*,-3,?,6,1,-4
Cc1cc(N2CCCCC2)n2ncc(-c3ccc(Cl)cc3)c2n1,1,0,84*,49,0,3
Cc1ncc(CO)c(CNc2ccc(Oc3ccccc3)cc2)c1O,11,.,-5,33,.,26
Cc1ccc(NC(=O)C2CCN(S(=O)(=O)c3ccc4c(c3)NC(=O)CO4)CC2)cc1,-2,3,3,2,3,4
O=C(COC(=O)COc1cccc(C(F)(F)F)c1)Nc1ccc(N2CCOCC2)cc1,0,-1,-2,10,2,.
Cc1ccccc1OCc1nnc(SCC(=O)Nc2ccc3nc(SCC(=O)Nc4ccccc4)sc3c2)n1C,-1,17*,10,23,0,-6
c1cncc(-c2nnc(-c3cccnc3)nn2)c1,108*,0,10,33,0,21
CC1C/C(=C/c2ccco2)C(=O)/C(=C/c2ccco2)C1 (configuration not stated),.,0,.,-1,-1,-7
CC(=O)Nc1ccc(S(=O)(=O)N2CCSc3ccccc32)cc1,8,.,62,48,.,.
COc1ccc(NC(=O)CCS(=O)(=O)c2ccc3c(c2)oc(=O)n3C)cc1,0,0,3,-7,0,0
O=S1(=O)N=C(Nc2ccc(N3CCOCC3)cc2)c2ccccc21,-1,-4,0,14,-2,86*
Cc1ccc(C(=O)OCC(=O)NC2CCCCC2)s1,-2,0,9,-5,-3,-6
CCc1nnc(NC(=O)CN2CCN(Cc3ccccc3Cl)CC2)s1,-7,1,-10,3,-1,1
CC(CCCC(C)(C)O)NC(=O)c1cc(COc2ccc3ncccc3c2)on1 (configuration not stated),88*,1,-6,16,1,26
CN(CCCNC(=O)COc1cc(=O)n(C)c2ccccc12)Cc1ccccc1,2,2,19,19,0,-12
COc1ccc(C)cc1Nc1n[n+](-c2ccccc2)c(-c2cc(OC)c(OC)cc2Br)s1,20,14,51,10,3,-11
O=C(N/N=C/c1cccc(O)c1)c1ccc(COc2ccccc2Br)cc1,-4,0,87*,24,2,-1
Cc1ccc2nsnc2c1NC(=O)COc1ccccc1F,0,3,-15,3,2,114*
Cc1cccc(C)c1NC(=O)COC(=O)COc1ccc2c(C)cc(=O)oc2c1,-3,8,-4,-17,5,-2
SMILES,Beta cell apopt,PP1 counter,CSC inhib,Mdm2 MdmX PPI,PP5 primary,Calb FLC
COc1ccccc1-c1cnn2c(NCCc3ccccc3)cc(C)nc12,-1,2,10,-30,1,12
CN(C)CCNC(=O)/C(=C/c1ccc(-c2cccc([N+](=O)[O-])c2)o1)NC(=O)c1ccccc1,1,3,9,43,2,-2
O=C(CCC(=O)N1CCN(c2ccc(O)cc2)CC1)c1ccc(Br)cc1,5,1,101*,-13,0,?
O=C(C1=C(O)C(=O)N(CCN2CCOCC2)C1c1ccc(Cl)cc1)c1cc2ccccc2o1 (configuration not stated),4,19*,-11,-3,4,-8
O=C(CNC1=NCCC1)c1ccc(Cl)cc1,.,-1,-2,23,2,24
Cc1ccccc1OCC(=O)Nc1ccc(N2CCN(S(C)(=O)=O)CC2)cc1,0,4,4,19,2,9
